“And” between values parts separate entries of the source, which are not always exact repeats. Equal entries are not always repeated. Records with an inconclusive call do not appear. The source made the active and inactive calls. Rule for the calls, unless noted: active = hit-call score of the fitted dose curve at least 0.9, where 1 is the maximum; inactive = score below 0.9.
Columns and labels:
[1] = ATG_M_06_TRANS: Attagene TRANS-FACTORIAL HepG2 Assay for M06 Transcription Factor (Internal Marker) (AID 2282983; active = hit-call score of the fitted dose curve at least 0.9, where 1 is the maximum); conditions: HepG2 Attagene TRANS M06 internal marker reporter
Outline: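 Internal-marker background readout from a multiplexed TRANS reporter system in HepG2; 24 h dosing; mRNA induction quantified by RT-PCR plus capillary electrophoresis fluorescence; DMSO as negative control and baseline.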

[2] = target: Nuclear receptor subfamily 4 group A member 2 (Homo sapiens) (UniProt P43354); assay: ATG_NURR1_TRANS: Attagene TRANS-FACTORIAL HepG2 Assay for human Nuclear Receptor Related Protein 1 (NURR1) (AID 2282985; active = hit-call score of the fitted dose curve at least 0.9, where 1 is the maximum); conditions: HepG2 Attagene TRANS reporter, mRNA readout
Outline: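 After 24 h chemical dosing, total RNA from transiently transfected HepG2 cells was reverse-transcribed and reporter cDNA PCR-amplified, FAM-labelled and analysed by capillary electrophoresis. Activity fitted in positive direction, DMSO as negative control.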

[3] = target: Transcriptional activator Myb (Homo sapiens) (UniProt P10242); assay: ATG_Myb_CIS: Attagene CIS-FACTORIAL HepG2 Assay for human Myeloblastosis (Myb) Proto-Oncogene Transcription Factor (AID 2282986); conditions: HepG2 Attagene CIS-FACTORIAL Myb reporter transcription; actives raise or lower the signal
Outline: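 Reporter transcript levels, quantified by fluorescent RT-PCR and capillary electrophoresis, serve as the read-out. Transfected HepG2 cells carrying cis-promoter reporter units are dosed for 24 hours, and curves are fitted bidirectionally against DMSO controls.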

[4] = target: Nuclear respiratory factor 1 (Homo sapiens) (UniProt Q16656); assay: ATG_NRF1_CIS: Attagene CIS-FACTORIAL HepG2 Assay for human Nuclear Respiratory Factor 1 (NRF1) Orphan Gene (AID 2282987); conditions: HepG2 NRF1 cis-element reporter, Attagene multiplex; actives raise or lower the signal
Outline: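 Multiplexed cis-reporter assay, HepG2 cells, 24 h treatment. Total RNA → oligo(dT) RT → PCR with reporter-specific primers → 6-FAM primer extension → HpaI cut → CE. Bidirectional fit vs DMSO.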

[5] = ATG_NFI_CIS: Attagene CIS-FACTORIAL HepG2 Assay for human Nuclear Factor I (NFI) (AID 2282989); conditions: HepG2 cis-regulatory reporter, NFI response element transcription; actives raise or lower the signal
Outline: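 Read-out: reporter mRNA via RT-PCR plus capillary electrophoresis with fluorescence detection. Transiently transfected HepG2 (endogenous TF activity on cis promoters), 24 h compound exposure; gain or loss of signal fitted against DMSO.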

[6] = target: Myc proto-oncogene protein (Homo sapiens) (UniProt P01106); assay: ATG_Myc_CIS: Attagene CIS-FACTORIAL HepG2 Assay for human Myelocytomatosis (Myc) Proto-Oncogene Transcription Factor (AID 2282990); conditions: HepG2, Attagene cis-reporter transcription factor activity; actives raise or lower the signal
Outline: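 HepG2 cells transiently transfected with multiple cis-promoter-driven reporter transcription units, so endogenous TF activity is read. After 24 h compound exposure, reporter mRNA was quantified by RT-PCR, 6-FAM labelling, HpaI digestion and capillary electrophoresis; bidirectional fit versus DMSO.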

[7] = ATG_NRF2_ARE_CIS: Attagene CIS-FACTORIAL HepG2 Assay for human Nuclear Factor Erythroid 2 Related Factor 2 (NFR2) response to Antioxidant Response Elements (ARE) (AID 2282992); conditions: HepG2 Attagene ARE/NRF2 reporter, transcription factor activity; actives raise or lower the signal;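 for AC50: reporter mRNA level measured by RT-PCR and capillary electrophoresis fluorescence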
Outline: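 Multiplexed reporter mRNA profiling in HepG2 after a 24 h chemical exposure. Curves fitted in both directions relative to DMSO negative control.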

[8] = ATG_NF_kB_CIS: Attagene CIS-FACTORIAL HepG2 Assay for human Nuclear Factor Kappa B (NF-kB) (AID 2282991); conditions: HepG2 Attagene cis-factorial NF-kB reporter mRNA; actives raise or lower the signal
Outline: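 Transient MRTU transfection of human HepG2 liver cells → 24 h chemical exposure → total RNA, oligo(dT) RT → PCR, 6-FAM primer extension, HpaI digest 2 h 37 C → CE fragment analysis. Bidirectional fitting, DMSO negative control.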

[9] = ATG_M_32_TRANS: Attagene TRANS-FACTORIAL HepG2 Assay for M32 Transcription Factor (Internal Marker) (AID 2282984; active = hit-call score of the fitted dose curve at least 0.9, where 1 is the maximum); conditions: HepG2 Attagene TRANS M32 internal marker reporter
Outline: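 Human hepatoma HepG2, transient MRTU transfection, 24 h treatment. RNA → RT-PCR → fluorescent primer extension → HpaI digest (2 h, 37 C) → CE. Positive-direction fit vs DMSO.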

Measured: AC50

Sequence of Myc proto-oncogene protein (Homo sapiens) (P01106 whole entry, looked up): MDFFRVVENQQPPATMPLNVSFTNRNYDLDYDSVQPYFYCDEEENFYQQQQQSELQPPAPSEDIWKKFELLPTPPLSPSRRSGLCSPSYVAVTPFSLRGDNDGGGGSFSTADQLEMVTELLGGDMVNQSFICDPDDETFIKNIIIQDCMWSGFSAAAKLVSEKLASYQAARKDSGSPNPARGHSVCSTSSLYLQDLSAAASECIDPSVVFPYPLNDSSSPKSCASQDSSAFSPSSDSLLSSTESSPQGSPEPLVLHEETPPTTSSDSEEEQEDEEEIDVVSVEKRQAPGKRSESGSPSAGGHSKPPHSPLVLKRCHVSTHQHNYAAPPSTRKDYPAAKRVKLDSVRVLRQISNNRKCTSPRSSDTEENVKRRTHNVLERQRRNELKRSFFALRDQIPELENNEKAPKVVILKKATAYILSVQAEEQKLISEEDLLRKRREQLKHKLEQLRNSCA
Sequence of Nuclear respiratory factor 1 (Homo sapiens) (Q16656 whole entry, looked up): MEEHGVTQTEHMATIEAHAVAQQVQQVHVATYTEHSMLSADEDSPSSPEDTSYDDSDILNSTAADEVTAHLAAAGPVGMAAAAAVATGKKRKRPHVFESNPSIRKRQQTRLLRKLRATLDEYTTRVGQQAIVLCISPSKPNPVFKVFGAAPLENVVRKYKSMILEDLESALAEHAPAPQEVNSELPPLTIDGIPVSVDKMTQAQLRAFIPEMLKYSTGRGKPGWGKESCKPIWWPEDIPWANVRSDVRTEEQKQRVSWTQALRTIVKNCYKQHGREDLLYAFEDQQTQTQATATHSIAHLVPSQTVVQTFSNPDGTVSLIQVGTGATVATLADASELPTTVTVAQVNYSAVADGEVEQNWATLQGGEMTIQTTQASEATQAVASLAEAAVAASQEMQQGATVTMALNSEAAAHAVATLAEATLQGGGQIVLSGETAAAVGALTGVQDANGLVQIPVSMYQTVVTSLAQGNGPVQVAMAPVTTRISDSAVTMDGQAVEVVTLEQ
Sequence of Nuclear receptor subfamily 4 group A member 2 (Homo sapiens) (P43354 whole entry, looked up): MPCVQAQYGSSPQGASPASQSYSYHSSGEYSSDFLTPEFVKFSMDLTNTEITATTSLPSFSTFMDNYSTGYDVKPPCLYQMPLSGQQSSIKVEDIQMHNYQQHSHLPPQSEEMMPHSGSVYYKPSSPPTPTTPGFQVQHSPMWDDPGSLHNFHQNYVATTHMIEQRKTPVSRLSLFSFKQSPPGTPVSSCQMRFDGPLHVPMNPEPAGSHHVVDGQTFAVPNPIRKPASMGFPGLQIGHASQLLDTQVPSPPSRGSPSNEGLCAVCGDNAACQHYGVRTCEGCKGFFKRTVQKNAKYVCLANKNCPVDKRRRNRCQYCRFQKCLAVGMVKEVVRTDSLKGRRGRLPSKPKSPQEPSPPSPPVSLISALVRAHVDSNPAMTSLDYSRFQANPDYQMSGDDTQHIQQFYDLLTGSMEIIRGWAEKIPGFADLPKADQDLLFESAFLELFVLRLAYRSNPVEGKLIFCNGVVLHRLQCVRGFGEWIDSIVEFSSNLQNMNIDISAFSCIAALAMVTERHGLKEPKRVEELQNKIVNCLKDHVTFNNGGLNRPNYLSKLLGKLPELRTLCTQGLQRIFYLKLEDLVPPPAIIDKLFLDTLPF
Sequence of Transcriptional activator Myb (Homo sapiens) (P10242 whole entry, looked up): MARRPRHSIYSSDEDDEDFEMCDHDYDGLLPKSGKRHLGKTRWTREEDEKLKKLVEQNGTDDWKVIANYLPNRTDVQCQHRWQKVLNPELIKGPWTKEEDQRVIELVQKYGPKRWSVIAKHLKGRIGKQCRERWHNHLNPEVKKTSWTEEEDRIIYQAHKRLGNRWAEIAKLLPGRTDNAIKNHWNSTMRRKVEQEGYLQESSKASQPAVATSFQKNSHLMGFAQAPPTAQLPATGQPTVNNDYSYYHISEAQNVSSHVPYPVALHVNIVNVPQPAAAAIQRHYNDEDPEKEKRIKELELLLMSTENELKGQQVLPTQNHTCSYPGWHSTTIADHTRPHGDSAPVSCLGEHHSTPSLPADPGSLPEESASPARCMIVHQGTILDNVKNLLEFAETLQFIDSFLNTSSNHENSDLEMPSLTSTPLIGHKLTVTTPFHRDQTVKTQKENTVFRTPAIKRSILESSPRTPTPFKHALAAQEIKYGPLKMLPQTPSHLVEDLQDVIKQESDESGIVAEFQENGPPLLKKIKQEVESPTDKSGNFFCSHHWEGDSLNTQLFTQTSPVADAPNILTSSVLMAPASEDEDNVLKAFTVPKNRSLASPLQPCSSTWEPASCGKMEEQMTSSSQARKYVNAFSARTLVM

OCC(O)CCl (stereo unspecified)
not listed: [8] | [9]
inactive: all other assays above

CCCCCCCCCl
not listed: [3] | [6] | [9]
inactive: all other assays above

C(=NC1CCCCC1)=NC1CCCCC1
inactive: [1] | [3] | [4] | [6] | [7]

CC(=O)[O][Hg][c]1ccccc1
active: [5] 3.71 µM | [7] 2.24 µM
inactive: [1] | [4] | [6] | [8]

CC1(C)Cc2cccc(O)c2O1
not listed: [3] | [8] | [9]
inactive: all other assays above

COP(=S)(OC)Oc1cc(Cl)c(Cl)cc1Cl
active: [7] 34.1 µM
inactive: [1] | [2] | [3] | [4] | [5]

CC(=[OH+])/C=C(/C)[O-].CC(=[OH+])/C=C(/C)[O-].CC(=[OH+])/C=C(/C)[O-].[Al]
not listed: [6] | [9]
inactive: all other assays above

CCOP(OCC)OCC
not listed: [6] | [8] | [9]
inactive: all other assays above

CCOP(=S)(OCC)SCSP(=S)(OCC)OCC
not listed: [3] | [8] | [9]
inactive: all other assays above

Nc1ncc([N+](=O)[O-])s1
active: [7] 73.2 µM
not listed: [6] | [9]
inactive: all other assays above

O=S(=O)(c1ccc(Cl)cc1)c1ccc(Cl)cc1
active: [7] 10 µM
inactive: [1] | [4] | [5] | [6]

O=C(CCl)CCl
inactive: [1] | [2] | [3] | [5]
active: [4] 56 µM | [8] 33.4 µM

Cc1cc(Cl)ccc1O[C@H](C)C(=O)O
not listed: [8] | [9]
inactive: all other assays above

N#CCc1ccc(Cl)cc1
not listed: [2] | [9]
inactive: all other assays above

CNC(=O)O/N=C/C(C)(C)S(C)=O (stereo unspecified)
inactive: [1] | [3] | [4] | [6] | [8]
active: [7] 55.1 µM

CC(C#N)CCC#N (stereo unspecified)
not listed: [3] | [5] | [9]
inactive: all other assays above

c1ccc(N=NNc2ccccc2)cc1
inactive: [1] | [4]
active: [2] 39.7 µM | [5] 180 µM | [6] 168 µM | [7] 30.9 µM

C=CC#N
active: [7] 119 µM
not listed: [1] | [6]
inactive: all other assays above

CCC(C)(C)c1ccc(O)c(C(C)(C)CC)c1
active: [2] 33.4 µM | [7] 11.1 µM
not listed: [1]
inactive: all other assays above

O=CC=O
inactive: [1] | [3] | [4] | [6]

O=C1CCCN1
not listed: [2] | [9]
inactive: all other assays above

OCc1ccco1
active: [7] 49.6 µM
inactive: [1] | [3] | [4] | [6] | [8]

C=C(C)C(=O)[O][Sn]([CH2]CCC)([CH2]CCC)[CH2]CCC
active: [2] 0.00168 µM | [7] 0.26 µM
not listed: [6] | [9]
inactive: all other assays above

O=C(NCO)NCO
inactive: [1] | [3] | [4] | [6] | [8]

Oc1cccc2cccnc12
inactive: [1] | [3] | [4] | [5] | [6]
active: [7] 15.3 µM and 1.64 µM

COP(=S)(OC)Oc1ccc(S(=O)(=O)N(C)C)cc1
inactive: [1] | [4] | [5] | [6]

CCOC(=O)CP(=O)(OCC)OCC
not listed: [1] | [8]
inactive: all other assays above

O=[N+]([O-])c1ccc(O)c([N+](=O)[O-])c1
inactive: [1] | [4] | [5] | [8] | [7]

COS(=O)(=O)c1ccc(C)cc1
not listed: [1]
inactive: all other assays above

CC(C)(c1ccc(OCC2CO2)cc1)c1ccc(OCC2CO2)cc1 (stereo unspecified)
active: [7] 8.41 µM
not listed: [1]
inactive: all other assays above

COc1ccc(OC)c(C=O)c1
not listed: [1] | [5] | [8]
inactive: all other assays above

CCc1ccccc1N
inactive: [9] | [3] | [4] | [6] | [7]

C=CC(=O)OCCCCCC(C)C
not listed: [1] | [5] | [9]
inactive: all other assays above

O=C(c1ccccc1)C(Cl)Cl
inactive: [9] | [2] | [6] | [7]
active: [4] 24.8 µM | [5] 25.1 µM | [8] 25.9 µM

Reference: PubChem BioAssay (EPA / NIEHS)
